Most compounds without a hit are left out; they make up all but 6.3% or so of the library.
ATXN2 expr inh = ATXN2 expression inhibition; HEK-293 ATXN2-luciferase reporter, luminescence, 24 h; Potency, µM (titrated, usually from 57 µM), inactives show at the highest dose activity change, negative = inhibition, hits mostly inhibitors; 0.72% of 360,000 active; note: % is set by controls: 0 for no effect and ±100 for the full control effect; nearly all actives have a fitted effect of over 55% in size
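qHTS (up to 57 uM final) was run with 24 h compound exposure of reporter cells at 37 °C. Each well was multiplexed: SteadyGlo luminescence measured ATXN2-luciferase expression after a fluorogenic Gly-Phe-AFC viability readout (25 uM final).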
RORg inh = blocks mouse ROR gamma transcriptional activity. P51450. Drosophila S2 Gal4-RORgamma UAS-luciferase reporter, 20 h. Potency, µM (doses to about 53.6 µM), for inactives: top-dose activity change, negative = inhibition, most hits filed as inhibitors. 5.4% of 310,000 active. AID 2551; note: % is set by controls: 0 for no effect and ±100 for the full control effect; nearly all actives have a fitted effect of over 60% in size
Target sequence (P51450 whole entry, looked up, the tested form may be a part): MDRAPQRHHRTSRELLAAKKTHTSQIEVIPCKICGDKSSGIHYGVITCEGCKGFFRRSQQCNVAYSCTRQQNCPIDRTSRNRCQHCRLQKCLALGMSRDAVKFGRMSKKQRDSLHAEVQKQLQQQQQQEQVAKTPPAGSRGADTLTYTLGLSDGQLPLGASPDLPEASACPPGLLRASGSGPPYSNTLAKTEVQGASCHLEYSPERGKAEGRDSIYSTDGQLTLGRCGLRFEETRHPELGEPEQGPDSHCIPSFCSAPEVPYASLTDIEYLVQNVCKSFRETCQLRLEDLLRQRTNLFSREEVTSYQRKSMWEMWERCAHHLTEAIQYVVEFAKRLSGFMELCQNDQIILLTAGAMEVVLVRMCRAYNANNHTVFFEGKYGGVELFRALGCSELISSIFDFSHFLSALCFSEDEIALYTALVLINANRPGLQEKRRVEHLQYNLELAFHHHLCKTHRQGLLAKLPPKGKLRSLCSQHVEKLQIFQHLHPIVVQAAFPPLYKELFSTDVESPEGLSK
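Luminescence from a UAS-regulated Photinus luciferase reporter in stably transfected Drosophila Schneider cells is measured; decreased signal marks ROR gamma inhibition. Fusion expression is induced by 700 uM copper sulfate for 20 hr.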
Gal4-VP16 FLuc = counter-screen for ROR gamma inhibitors: Gal4-VP16 reporter; Drosophila S2 Gal4-VP16 UAS-luciferase, luminescence, 20 h; Potency, µM (titrated, usually from 53.6 µM), without a hit: top-dose activity, negative = inhibition, hits mostly inhibitors; 3.5% of 310,000 active;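 note: Gal4-VP16 expression switched on by copper sulfate through the metallothionein promoter; % is set by controls: 0 for no effect and ±100 for the full control effect; nearly all actives have a fitted effect of over 50% in size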
TGFb inhibitor = TGF-b pathway inhibition | Potency, µM (top dose mostly 46.1 µM), for inactives: at the highest dose activity, negative = inhibition, actives largely listed as inhibitors | HepG2 CAGA-GFP TGF-b/SMAD3 reporter, GFP fluorescence, 18 h; TGF-beta stimulated, 500 pg/mL final | 1.2% of 410,000 active | AID 588855; note: % is set by controls: 0 for no effect and ±100 for the full control effect; nearly all actives have a fitted effect of over 65% in size
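Inhibition was scored as loss of TGF-beta-induced (500 pg/mL final, 18 hours, 37 degrees C) GFP in HEPG2 cells carrying a CAGA-GFP reporter, in DMEM with 1% FBS. Well GFP was summed per cell; Activity was normalised to unstimulated and stimulated DMSO wells, then concentration-response fitting.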
ATXN viability = reduces viability in counter-screen for ATXN expression inhibitors. S2 cells (HEK-293 line with an ATXN2-luciferase reporter) viability, CellTiter-Fluor protease fluorescence, 24 h. AID 651635. 0.49% of 400,000 active. Potency, µM (highest dose often 56.7 µM), most hits filed as cytotoxic; note: nearly all actives have a fitted effect of over 40% in size
HepG2 viability = HepG2 cytotoxicity, counter-screen for TGF-b inhibitors; HepG2 CAGA-GFP viability, ATP luminescence, 18 h; Potency, µM (doses to about 46.1 µM), without a hit: top-dose activity change, negative = cytotoxicity, actives largely listed as cytotoxic; 0.76% of 410,000 active; AID 588856
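HepG2 CAGA-GFP cells (1000/well, DMEM with 1% FBS) received compound, then TGF-beta at 500 pg/mL final, and were incubated 18 hours at 37 degrees C. Viability was read by CellTiter-Glo luminescence. Media-only wells were set as complete cell-killing and DMSO as no toxicity.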
The depositor's hits bear a star. Calls come from the whole dose curve; as a rule, active = well fitted curve in the direction sought with a large enough effect; inconclusive = small, poorly fitted or top-dose-only effect, or another doubt; inactive = no such curve, though single readings can be large; an effect the other way counts as inactive or inconclusive. Potency is the fitted concentration of half-maximal effect.

How did Cc1cc2nn(-c3ccccc3)nc2cc1NC(=O)COc1ccc(Cl)cc1 do in these assays?
ATXN2 expr inh: 48.7%; TGFb inhibitor: -5.7%; ATXN viability: inactive; HepG2 viability: -1.4%

Results for O=[N+]([O-])c1ccc(/C=C/c2cc(Cl)nc3ccccc23)cc1 ?
TGFb inhibitor: -7.3%; HepG2 viability: -19.1%

Results for NC(Cc1ccc(C(F)(F)F)cc1)c1csc(NC(=O)NCCc2ccccc2)n1 (stereo not drawn) ?
ATXN2 expr inh: inconclusive; TGFb inhibitor: 14.1µM*; ATXN viability: inconclusive; HepG2 viability: 11.2µM*

How did CCCCN1CC(c2nc3ccccc3n2CCCCOc2ccccc2C)CC1=O (stereo not drawn) do in these assays?
ATXN2 expr inh: -24.2%; TGFb inhibitor: inconclusive; ATXN viability: inconclusive; HepG2 viability: 17.8µM*

What do the screens show for `CC(C)NC(=O)NC(=O)COC(=O)c1ccccc1O`?
ATXN2 expr inh: 22.1%; RORg inh: -1.0%; Gal4-VP16 FLuc: -4.9%; TGFb inhibitor: 13.2%; ATXN viability: inactive; HepG2 viability: 0.0%

What do the screens show for `COc1ccc(CCNC(=O)CSc2cn(CCNC(=O)c3cccc(C(F)(F)F)c3)c3ccccc23)cc1OC`?
ATXN2 expr inh: inconclusive; TGFb inhibitor: inconclusive; HepG2 viability: -44.1%

What do the screens show for `COc1cc(/C=C2\CCCc3c2nc2ccccc2c3C(=O)O)cc(Br)c1O`?
ATXN2 expr inh: 4.8%; RORg inh: 3.2%; Gal4-VP16 FLuc: -2.1%; TGFb inhibitor: -0.6%; ATXN viability: inconclusive; HepG2 viability: 6.3%

What do the screens show for `Cc1cc(NC(=O)CCS(=O)(=O)c2nc(-c3ccccc3)cc(C(F)(F)F)n2)no1`?
ATXN2 expr inh: inconclusive; RORg inh: -3.9%; Gal4-VP16 FLuc: 7.4%; TGFb inhibitor: inconclusive; ATXN viability: 20µM*; HepG2 viability: -104.8%

Results for Cc1cc(C)c(CN2CCC3(CCC(CNC(=O)c4ccn(C)n4)O3)CC2)cc1C (stereo not drawn) ?
ATXN viability: inactive

Results for CCCC[C@H]1CCCO[C@@](C(=O)NCc2ccccn2)(C(F)(F)F)C1 ?
RORg inh: 24.4%; Gal4-VP16 FLuc: -2.0%; TGFb inhibitor: -22.9%; HepG2 viability: -13.7%

How did CCc1ccccc1Nc1cc(C(=O)NCCCN(C)C2CCCCC2)c2ccccc2n1 do in these assays?
ATXN2 expr inh: inconclusive; TGFb inhibitor: inconclusive; ATXN viability: 15.8µM*; HepG2 viability: -83.8%

Results for COc1ccc(OC)c(NC(=S)NCCSc2ccc(C)cc2)c1 ?
ATXN2 expr inh: 17.1%; RORg inh: 14.1µM*; Gal4-VP16 FLuc: inconclusive; TGFb inhibitor: inconclusive; ATXN viability: inactive; HepG2 viability: -35.0%

How did OCc1ccccc1-c1nc(NCC2CC2)nc2ccsc12 do in these assays?
ATXN2 expr inh: -1.3%; TGFb inhibitor: -0.8%; ATXN viability: inactive; HepG2 viability: -18.3%

How did O=C(Cc1cscn1)N1CCOc2ccc(CN3CCN(c4ccccn4)CC3)cc2C1 do in these assays?
ATXN viability: inactive

What do the screens show for `O=C(Nc1cccc(Cl)c1)N1N=CCC1c1ccccc1` (stereo not drawn)?
ATXN2 expr inh: -26.6%; RORg inh: -33.7%; Gal4-VP16 FLuc: -11.5%; TGFb inhibitor: -2.6%; ATXN viability: inactive; HepG2 viability: -0.9%

Results for Cc1ccc(C)c(N2CCN(C(=O)c3cc4c(C)nc5ccccc5c4o3)CC2)c1 ?
RORg inh: 8.7%; Gal4-VP16 FLuc: -12.8%; TGFb inhibitor: inconclusive; ATXN viability: inconclusive; HepG2 viability: -121.3%

What do the screens show for `COc1ccc(Cc2nc3ccc(C(=O)N4CCCCC4CO)cc3o2)cc1OC` (stereo not drawn)?
TGFb inhibitor: -15.7%; ATXN viability: inactive; HepG2 viability: -27.8%

Results for Cc1cccc2nc(CSc3nc4ccccc4o3)cn12 ?
ATXN2 expr inh: 19.1%; RORg inh: 17.8µM*; Gal4-VP16 FLuc: inconclusive; TGFb inhibitor: -4.3%; ATXN viability: inactive; HepG2 viability: -31.5%

What do the screens show for `CC(C1CC2CCC1C2)n1c(-c2cccs2)n[nH]c1=S` (stereo not drawn)?
ATXN2 expr inh: -7.2%; RORg inh: 0.794µM*; Gal4-VP16 FLuc: inconclusive; TGFb inhibitor: -20.2%; ATXN viability: inactive; HepG2 viability: -9.1%

What do the screens show for `CCCN(Cc1ccccc1)C(=S)Nc1ccc(F)cc1`?
ATXN2 expr inh: -6.3%; RORg inh: 15.8µM*; Gal4-VP16 FLuc: -23.4%; TGFb inhibitor: 2.3%; ATXN viability: inactive; HepG2 viability: -18.9%

Results for CCOc1ccccc1NC(=O)C1=C(C)NC(=S)NC1c1cccs1 (stereo not drawn) ?
ATXN2 expr inh: 14.6%; RORg inh: 6.31µM*; Gal4-VP16 FLuc: 20µM*; TGFb inhibitor: 0.7%; ATXN viability: inactive; HepG2 viability: 7.5%

Results for COc1ccc(-c2cc(C(F)(F)F)nc(S(=O)(=O)CCCC(=O)Nc3ccccc3C(F)(F)F)n2)cc1OC ?
TGFb inhibitor: 2.82µM*; HepG2 viability: -2.7%

Results for COc1ccc(-c2csc(C(NC(C)=O)c3ccc(F)c(F)c3)n2)cn1 (stereo not drawn) ?
ATXN2 expr inh: -2.5%; TGFb inhibitor: 3.8%; ATXN viability: inactive; HepG2 viability: -0.4%

Results for Cc1ccc(NC(=S)Nc2ccccn2)c(C)c1 ?
ATXN2 expr inh: 32.3%; RORg inh: 0.794µM*; Gal4-VP16 FLuc: 6.31µM*; TGFb inhibitor: inconclusive; ATXN viability: inactive; HepG2 viability: -2.0%

Results for CCOc1ccc(-c2nnc(N3CCCCC3)c3ccccc23)cc1 ?
ATXN2 expr inh: inconclusive; RORg inh: 10.7%; Gal4-VP16 FLuc: -8.4%; TGFb inhibitor: -0.9%; ATXN viability: 28.2µM*; HepG2 viability: -27.9%

Results for O=C(NCCN1CCOCC1)c1cnn(-c2nccc(-c3ccccc3F)n2)c1C1CC1 ?
ATXN viability: inactive

Results for O=C1C=CC2(O[C@H](c3ccccc3)[C@@H](c3ccccc3)O2)[C@H](Sc2ccccc2O)C1 ?
ATXN2 expr inh: 3.98µM*; TGFb inhibitor: 2.82µM*; HepG2 viability: -103.4%

Results for CCCCc1ccc(NC(=S)NCCc2ccc(S(N)(=O)=O)cc2)cc1 ?
ATXN2 expr inh: -17.8%; RORg inh: inconclusive; Gal4-VP16 FLuc: 8.91µM*; TGFb inhibitor: -28.7%; ATXN viability: inactive; HepG2 viability: -24.2%
